Results from ChEMBL document CHEMBL2218924, “A broad activity screen in support of a chemogenomic map for kinase signalling research and drug discovery” (Biochem J, 2013).

How the values were obtained:
[1] = molecular target: Mitogen-activated protein kinase 11 (Homo sapiens) (UniProt Q15759); conditions: at 1 µM
[2] = molecular target: Mitogen-activated protein kinase 11 (Homo sapiens) (UniProt Q15759); conditions: at 10 µM
[3] = molecular target: T1, Mitogen-activated protein kinase 13 (Homo sapiens) (UniProt O15264); conditions: at 10 µM
T1 sequence (whole entry): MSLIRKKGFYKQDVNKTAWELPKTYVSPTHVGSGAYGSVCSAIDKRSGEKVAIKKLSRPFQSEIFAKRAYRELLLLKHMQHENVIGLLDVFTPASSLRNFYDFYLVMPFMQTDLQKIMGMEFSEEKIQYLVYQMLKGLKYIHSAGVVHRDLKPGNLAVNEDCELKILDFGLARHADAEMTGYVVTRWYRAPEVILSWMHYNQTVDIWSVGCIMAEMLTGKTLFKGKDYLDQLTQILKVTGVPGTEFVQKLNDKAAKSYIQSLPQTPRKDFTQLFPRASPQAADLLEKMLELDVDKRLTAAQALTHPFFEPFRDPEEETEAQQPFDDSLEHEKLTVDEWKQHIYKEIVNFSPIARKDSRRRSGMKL

[4] = molecular target: T2, Serine/threonine-protein kinase Sgk1 (Homo sapiens) (UniProt O00141); conditions: at 1 µM
T2 sequence (whole entry): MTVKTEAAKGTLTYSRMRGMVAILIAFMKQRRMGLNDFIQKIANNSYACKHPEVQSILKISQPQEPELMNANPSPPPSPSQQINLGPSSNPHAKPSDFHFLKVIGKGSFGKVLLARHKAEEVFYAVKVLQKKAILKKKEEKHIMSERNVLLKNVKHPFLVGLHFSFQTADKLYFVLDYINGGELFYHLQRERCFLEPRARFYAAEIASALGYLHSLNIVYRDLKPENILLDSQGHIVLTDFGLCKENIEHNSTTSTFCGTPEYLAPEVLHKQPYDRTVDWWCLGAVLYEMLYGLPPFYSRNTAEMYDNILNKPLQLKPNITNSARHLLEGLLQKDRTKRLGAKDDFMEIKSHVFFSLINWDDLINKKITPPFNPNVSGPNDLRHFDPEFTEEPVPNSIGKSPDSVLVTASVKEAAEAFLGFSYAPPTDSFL

[5] = molecular target: T2, Serine/threonine-protein kinase Sgk1 (Homo sapiens); conditions: at 10 µM
[6] = molecular target: T3, Serine/threonine-protein kinase Sgk2 (Homo sapiens) (UniProt Q9HBY8); conditions: at 10 µM
T3 sequence (whole entry): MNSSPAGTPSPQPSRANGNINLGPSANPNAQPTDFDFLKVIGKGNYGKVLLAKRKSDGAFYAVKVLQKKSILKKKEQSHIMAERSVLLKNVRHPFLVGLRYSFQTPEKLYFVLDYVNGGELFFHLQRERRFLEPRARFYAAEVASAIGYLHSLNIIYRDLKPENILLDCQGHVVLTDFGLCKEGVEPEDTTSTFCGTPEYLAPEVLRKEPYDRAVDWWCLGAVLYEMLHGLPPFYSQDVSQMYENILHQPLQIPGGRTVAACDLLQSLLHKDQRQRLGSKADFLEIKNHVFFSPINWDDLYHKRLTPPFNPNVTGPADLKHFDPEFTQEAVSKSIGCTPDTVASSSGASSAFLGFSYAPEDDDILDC

[7] = molecular target: T4, Serine/threonine-protein kinase Sgk3 (Homo sapiens) (UniProt Q96BR1); conditions: at 10 µM
T4 sequence (whole entry): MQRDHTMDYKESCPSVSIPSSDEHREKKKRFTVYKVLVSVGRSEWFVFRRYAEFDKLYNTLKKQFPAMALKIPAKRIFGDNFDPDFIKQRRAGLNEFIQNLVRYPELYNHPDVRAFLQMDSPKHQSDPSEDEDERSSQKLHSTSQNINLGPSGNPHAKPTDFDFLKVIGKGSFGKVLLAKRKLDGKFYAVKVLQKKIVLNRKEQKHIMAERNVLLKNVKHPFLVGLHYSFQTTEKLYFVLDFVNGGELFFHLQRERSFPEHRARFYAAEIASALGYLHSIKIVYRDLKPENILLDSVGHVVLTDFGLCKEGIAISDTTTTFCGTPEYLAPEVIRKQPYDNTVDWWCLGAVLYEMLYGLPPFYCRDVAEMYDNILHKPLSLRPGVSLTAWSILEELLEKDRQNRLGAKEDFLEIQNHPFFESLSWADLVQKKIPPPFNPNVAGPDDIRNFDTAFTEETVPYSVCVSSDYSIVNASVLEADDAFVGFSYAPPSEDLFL

[8] = molecular target: Serine/threonine-protein kinase SIK1 (Homo sapiens) (UniProt P57059); conditions: at 1 µM
[9] = molecular target: T1, Mitogen-activated protein kinase 13 (Homo sapiens); conditions: at 1 µM
[10] = molecular target: T3, Serine/threonine-protein kinase Sgk2 (Homo sapiens); conditions: at 1 µM

Sequence of Mitogen-activated protein kinase 11 (Homo sapiens) (Q15759 whole entry): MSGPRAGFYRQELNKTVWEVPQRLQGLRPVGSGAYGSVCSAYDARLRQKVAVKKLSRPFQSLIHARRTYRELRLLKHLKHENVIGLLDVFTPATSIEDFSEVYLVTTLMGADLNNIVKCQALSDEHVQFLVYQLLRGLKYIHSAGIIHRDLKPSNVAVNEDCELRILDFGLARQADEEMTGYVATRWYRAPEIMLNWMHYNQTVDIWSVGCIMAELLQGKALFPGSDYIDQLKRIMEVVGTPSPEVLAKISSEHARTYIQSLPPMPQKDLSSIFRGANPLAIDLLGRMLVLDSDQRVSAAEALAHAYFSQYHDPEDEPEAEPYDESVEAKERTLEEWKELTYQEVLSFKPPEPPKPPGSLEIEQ
Sequence of Serine/threonine-protein kinase SIK1 (Homo sapiens) (P57059 whole entry): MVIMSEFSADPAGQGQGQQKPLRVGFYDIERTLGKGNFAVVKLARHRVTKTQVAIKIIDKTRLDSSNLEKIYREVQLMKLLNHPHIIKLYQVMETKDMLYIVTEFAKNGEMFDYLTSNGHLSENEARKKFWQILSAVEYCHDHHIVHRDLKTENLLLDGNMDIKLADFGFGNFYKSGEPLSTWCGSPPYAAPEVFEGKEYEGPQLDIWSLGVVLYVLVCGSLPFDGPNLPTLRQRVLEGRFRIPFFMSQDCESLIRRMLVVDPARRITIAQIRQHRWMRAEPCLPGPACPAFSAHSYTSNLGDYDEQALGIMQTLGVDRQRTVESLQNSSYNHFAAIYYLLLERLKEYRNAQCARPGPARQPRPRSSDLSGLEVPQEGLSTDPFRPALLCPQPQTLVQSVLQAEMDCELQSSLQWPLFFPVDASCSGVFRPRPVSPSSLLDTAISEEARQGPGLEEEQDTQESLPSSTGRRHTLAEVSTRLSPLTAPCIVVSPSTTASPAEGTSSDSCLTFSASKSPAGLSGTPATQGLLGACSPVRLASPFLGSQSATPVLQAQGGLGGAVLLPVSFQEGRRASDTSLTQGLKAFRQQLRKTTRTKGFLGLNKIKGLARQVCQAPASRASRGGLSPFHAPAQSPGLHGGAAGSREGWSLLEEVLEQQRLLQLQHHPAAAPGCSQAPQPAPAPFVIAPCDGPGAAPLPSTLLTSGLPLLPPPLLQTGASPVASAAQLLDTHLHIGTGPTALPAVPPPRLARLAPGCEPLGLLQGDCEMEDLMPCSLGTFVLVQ

O=c1cc(N2CCNCC2)oc2c(-c3ccccc3)cccc12
residual activity [1]: 95%
residual activity [2]: 105%
residual activity [3]: 83%
residual activity [4]: 80%
residual activity [5]: 98%
residual activity [6]: 79%
residual activity [7]: 90%
residual activity [8]: 82%

COc1cc2nccc(Oc3ccc(NC(=S)NC(=O)c4ccccc4C)cc3)c2cc1OC
residual activity [1]: 83%
residual activity [2]: 87%
residual activity [9]: 101%
residual activity [3]: 87%
residual activity [10]: 99%
residual activity [7]: 79%
residual activity [8]: 32%

CC(C)(C)n1nc(Cc2cccc3ccccc23)c2c(N)ncnc21
residual activity [1]: 64%
residual activity [2]: 22%
residual activity [9]: 101%
residual activity [3]: 95%
residual activity [4]: 100%
residual activity [5]: 127%
residual activity [10]: 101%
residual activity [6]: 78%
residual activity [7]: 105%
residual activity [8]: 72%

CC(C)(C)c1nc2c3ccc(F)cc3c3c(=O)[nH]ccc3c2[nH]1
residual activity [1]: 62%
residual activity [2]: 69%
residual activity [4]: 63%
residual activity [5]: 68%
residual activity [10]: 63%
residual activity [6]: 55%
residual activity [8]: 31%

COc1ccc(-c2cnc3c(-c4ccsc4)cnn3c2)cc1
residual activity [1]: 94%
residual activity [2]: 95%
residual activity [4]: 99%
residual activity [5]: 94%
residual activity [10]: 97%
residual activity [6]: 83%
residual activity [8]: 87%

Nc1n[nH]c2nc3ccccc3nc12
residual activity [3]: 98%
residual activity [10]: 92%
residual activity [6]: 45%
residual activity [8]: 118%

O=C(Nc1nc2ccccc2n1CCN1CCOCC1)c1cccc([N+](=O)[O-])c1
residual activity [9]: 109%
residual activity [3]: 87%
residual activity [10]: 108%
residual activity [6]: 75%
residual activity [8]: 70%

N#C/C(=C1/Nc2ccccc2S1)c1ccnc(NCCc2cccnc2)n1
residual activity [9]: 78%
residual activity [3]: 48%
residual activity [8]: 146%

O=S(=O)(NCCNC/C=C/c1ccc(Br)cc1)c1cccc2cnccc12
residual activity [6]: 30%
residual activity [8]: 137%

COc1cc2ncnc(Nc3cccc(Cl)c3)c2cc1OC
residual activity [2]: 45%
residual activity [9]: 118%
residual activity [3]: 109%
residual activity [4]: 89%
residual activity [5]: 113%
residual activity [10]: 77%
residual activity [6]: 70%
residual activity [8]: 84%

CCCCc1c(-c2ccc(O)cc2)[nH]c2nccnc12
residual activity [9]: 98%
residual activity [3]: 88%
residual activity [10]: 92%
residual activity [6]: 90%
residual activity [7]: 75%
residual activity [8]: 69%

O=C1Nc2ccccc2/C1=C\c1c(Cl)[nH]c2ccccc12
residual activity [1]: 99%
residual activity [6]: 77%
residual activity [7]: 79%
residual activity [8]: 120%

COc1ccc(COc2ccc(Cc3cnc(N)nc3N)cc2OC)cc1
residual activity [10]: 108%

O=S(=O)(c1cccc2cnccc12)N1CCCNCC1
residual activity [4]: 84%
residual activity [6]: 67%
residual activity [8]: 126%

CC(C)N(CCC(=O)c1ccc2ccccc2c1)Cc1ccccc1
residual activity [4]: 78%
residual activity [5]: 100%
residual activity [7]: 85%
residual activity [8]: 79%

O=C(c1cc2cc(O)ccc2[nH]1)c1cc2cc(O)ccc2[nH]1
residual activity [4]: 68%
residual activity [5]: 28%
residual activity [10]: 62%
residual activity [6]: 18%
residual activity [7]: 52%
residual activity [8]: 39%

NC(=O)c1cccc(-c2cc(Nc3ccc(OC(F)(F)F)cc3)ncn2)c1
residual activity [3]: 96%
residual activity [5]: 159%
residual activity [10]: 92%
residual activity [6]: 92%
residual activity [8]: 96%

COc1ccc(Cl)cc1NC(=O)Nc1cc(C)nc2ccccc12
residual activity [4]: 80%
residual activity [5]: 73%
residual activity [7]: 78%
residual activity [8]: 93%

Oc1cccc(-c2nc(N3CCOCC3)c3oc4ncccc4c3n2)c1
residual activity [6]: 66%
residual activity [8]: 91%

Cn1c2ccccc2c2c3c(c4c5ccccc5n(CCC#N)c4c21)CNC3=O
residual activity [2]: 100%
residual activity [9]: 99%
residual activity [4]: 82%
residual activity [5]: 40%
residual activity [10]: 76%
residual activity [6]: 47%
residual activity [8]: 9%

CCOc1nc(NC(=O)Cc2cc(OC)ccc2OC)cc(N)c1C#N
residual activity [4]: 79%
residual activity [5]: 100%

CCN1/C(=C/C(C)=O)Sc2ccc(OC)cc21
residual activity [7]: 65%

N#C/C(=C\c1ccc(O)c(O)c1)C(=O)NCc1ccccc1
residual activity [9]: 125%
residual activity [4]: 79%
residual activity [5]: 32%
residual activity [10]: 61%
residual activity [6]: 17%
residual activity [7]: 73%
residual activity [8]: 88%

N#Cc1c(NC(=O)c2cccc3ccccc23)sc2c1CCCC2
residual activity [6]: 90%
residual activity [7]: 86%
residual activity [8]: 136%

O=C1NC(=O)C(c2cn(CCCO)c3ncccc23)=C1c1cnccn1
residual activity [9]: 99%
residual activity [3]: 94%
residual activity [6]: 92%
residual activity [8]: 129%

CCN(CC)CCNC(=O)c1c(C)[nH]c(/C=C2\C(=O)Nc3ccc(Cl)cc32)c1C
residual activity [4]: 59%
residual activity [5]: 23%
residual activity [10]: 60%
residual activity [6]: 32%
residual activity [7]: 73%
residual activity [8]: 31%

Cc1cc(C)c(/C=C2\C(=O)Nc3ccccc32)[nH]1
residual activity [9]: 124%
residual activity [10]: 80%
residual activity [6]: 67%

O=C1NC(=O)C(c2c[nH]c3ccccc23)=C1c1c[nH]c2ccccc12
residual activity [3]: 99%
residual activity [4]: 76%
residual activity [5]: 65%
residual activity [10]: 78%
residual activity [6]: 29%
residual activity [8]: 81%

O=C1C(Cl)=C(N2C(=O)CCC2=O)C(=O)c2ccccc21
residual activity [2]: 92%
residual activity [9]: 95%
residual activity [3]: 92%
residual activity [4]: 90%
residual activity [5]: 100%
residual activity [6]: 97%
residual activity [7]: 82%
residual activity [8]: 122%

O=C1NC(=O)C(c2cn(CCCn3ccnc3)c3ccccc23)=C1Nc1ccccc1
residual activity [4]: 46%
residual activity [5]: 14%
residual activity [10]: 52%
residual activity [6]: 12%
residual activity [8]: 79%

O=c1cc(N2CCOCC2)oc2c(-c3ccccc3)cccc12
residual activity [9]: 101%
residual activity [3]: 71%
residual activity [4]: 75%
residual activity [7]: 74%

CC(C)c1nn(-c2c(Cl)cccc2Cl)c2nc(Cc3ccc(OCCO)cc3)[nH]c(=O)c12
residual activity [2]: 105%
residual activity [3]: 59%
residual activity [4]: 99%
residual activity [5]: 103%
residual activity [10]: 97%
residual activity [6]: 91%
residual activity [7]: 81%
residual activity [8]: 109%

c1ccc(-c2cnc(Nc3ccc(OCCN4CCCC4)cc3)s2)cc1
residual activity [9]: 103%
residual activity [3]: 103%
residual activity [8]: 53%

NCCNc1ncc(C(N)=O)c(Nc2cccc(C(F)(F)F)c2)n1
residual activity [2]: 104%
residual activity [9]: 114%
residual activity [3]: 101%
residual activity [4]: 81%
residual activity [5]: 129%
residual activity [10]: 82%
residual activity [6]: 78%
residual activity [7]: 66%
residual activity [8]: 63%

COc1ccc2c(c1)c(C1=C(c3c[nH]c4ccccc34)C(=O)NC1=O)cn2CCCN(C)C
residual activity [3]: 100%
residual activity [4]: 107%
residual activity [5]: 56%
residual activity [10]: 80%
residual activity [6]: 41%
residual activity [8]: 77%

Nc1nccc(-c2c(-c3ccc(F)cc3)ncn2C2CCNCC2)n1
residual activity [7]: 75%
residual activity [8]: 132%

O=C(Nc1ccc(Cl)cc1)c1ccccc1NCc1ccncc1
residual activity [5]: 128%
residual activity [6]: 72%
